Screening results from PubChem BioAssay.
Only some compounds are listed: those with a hit (about 19% of all), similar ones and a draw of the others.
IL1B secr inh – qHTS for Inhibitors of Inflammasome Signaling: IL-1-beta AlphaLISA Primary Screen; THP-1 LPS/ATP IL-1B secretion, AlphaLISA, 16 h; stronger effect = lower value; activity change, % at 57.5 µM; hit rate 4.7% among 360,000; in the data active means activity change below about -50%; inconclusive means mostly about -30% to -49%
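Secreted IL-1B measured by AlphaLISA bead assay after 16 h compound exposure of THP-1 cells; compounds (final up to 57.5 uM) added 1 h before LPS (250 ng/mL) and ATP (1.25 mM) stimulation; lower signal means less secretion.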
HT1080-NT tox – qHTS for induction of synthetic lethality in tumor cells producing 2HG: qHTS for the HT-1080-NT fibrosarcoma cell line; HT-1080-NT fibrosarcoma viability, CellTiter-Glo ATP luminescence, 48 h; Potency, µM (series often up to 46.1 µM), for the others: at the top dose activity, negative = less viability, hits mostly cytotoxic; hit rate 1.6% among 360,000; AID 686970, 2013;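 further: NT is the 2HG producing partner of a matched IDH1 knockdown line; potency means the concentration at half of the fitted maximal effect; 0% = DMSO-treated cells and -100% = media-only wells without cells; nearly all actives have a fitted effect of over 55% in size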
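Viability of the 2HG-overproducing fibrosarcoma line after 48 hours of compound exposure at 37 degrees C was determined by luminescence with CellTiter-Glo, and concentration-effect curves were then fitted and categorized.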
TDP1 cell CPT – qHTS for Inhibitors of human tyrosyl-DNA phosphodiesterase 1 (TDP1): qHTS in cells in presence of CPT. chicken DT40 Tdp1-/-;hTDP1 cells + 20 nM CPT, ATP luminescence, 48 h. Potency, µM (series often up to 46.2 µM), inactives show top-dose activity change, negative = growth inhibition, hits mostly inhibitors. hit rate 12% among 420,000. AID 686979, 2013; further: potency means the concentration at half of the fitted maximal effect; nearly all actives have a fitted effect of over 55% in size
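Chicken DT40 Tdp1-/- cells stably complemented with human TDP1 were seeded at 400 cells/well in medium containing 20 nM camptothecin, exposed to pin-transferred compounds, and grown at 37 °C for at least 48 hr. Viability was read as ATP luminescence.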
uPA surface inh – qHTS for Inhibitors of Cell Surface uPA Generation; cell surface uPA generation assay, qHTS; Potency, µM (doses to about 38.3 µM), for the others: top-dose activity change, negative = inhibition, most hits filed as inhibitors; hit rate 0.31% among 330,000; AID 540303, 2011; active means well fitted inhibition curve with a large enough effect; inconclusive means small, poorly fitted or top-dose-only effect; inactive means no such curve, though single readings can be large or run the other way; tested in mouse RAW 264.7 cells; further: potency means the concentration at half of the fitted maximal effect; nearly all actives have a fitted effect of over 55% in size
DT40 TDP1 no CPT – qHTS for Inhibitors of human tyrosyl-DNA phosphodiesterase 1 (TDP1): qHTS in cells in absence of CPT; DT40 Tdp1-/- hTDP1 cells, no CPT, ATP luminescence, 48 h; Potency, µM (top dose mostly 46.2 µM), inactives show top-dose activity change, negative = growth inhibition, most hits filed as inhibitors; hit rate 15% among 420,000; AID 686978, 2013; further: potency means the concentration at half of the fitted maximal effect; nearly all actives have a fitted effect of over 55% in size
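Cells were dispensed at 400 per well, compounds added by pin tool, plates incubated ≥48 hr at 37 °C, then CellTiter-Glo added for 30 min at room temperature before luminescence reading. Line: DT40 Tdp1-/- complemented with hTDP1; camptothecin omitted.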
HT1080 IDH1KD tx – qHTS for induction of synthetic lethality in tumor cells producing 2HG: qHTS for the HT-1080-IDH1KD cell line; AID 686971, 2013; HT-1080 IDH1 knockdown viability, ATP luminescence, 48 h; Potency, µM (highest dose often 46.1 µM), without a hit: at the highest dose activity, negative = toxicity, most hits filed as cytotoxic; hit rate 2% among 360,000;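 further: potency means the concentration at half of the fitted maximal effect; 0% = DMSO wells and -100% = cell-free medium wells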
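Knockdown cells (IDH1KD HT-1080) received compounds 2 h after plating at 750 cells/well and were kept 48 h at 37 °C in 5% FBS RPMI. A CellTiter-Glo luminescence read gave % activity for curve fitting.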
* hit, by the source's call; ? = inconclusive; · = no result given; [ ] = remark or other dose. Unless noted, the call rests on the fitted dose curve; in most records, active means well fitted curve in the direction sought with a large enough effect; inconclusive means small, poorly fitted or top-dose-only effect, or another doubt; inactive means no such curve, though single readings can be large; an effect the other way counts as inactive or inconclusive. Unless noted, on the % scale 0 is the no-effect control and ±100 the full control effect.

SMILES	IL1B secr inh	HT1080-NT tox	TDP1 cell CPT	uPA surface inh	DT40 TDP1 no CPT	HT1080 IDH1KD tx
COc1ccc(C2NC(c3ccc4c(c3)OCO4)=CC(c3ccccc3O)N2)cc1OC (centres undefined)	·	·	13µM*	·	18µM*	·
O=C(Nc1ccc2nc3n(c(=O)c2c1)CCCC3)c1cccc(F)c1	-2	2%	-30%	-3%	-21%	3%
Cn1c(=O)n(C)c2cc(/C=N/N=C3/NC(=O)C(CC(=O)O)S3)ccc21 (centres undefined)	18	26%	-3%	6%	0%	0%
O=C(Nc1ccc(NC(=S)NC(=O)C(c2ccccc2)c2ccccc2)cc1)c1ccccc1	?	-26%	?	-7%	15µM*	?
O=C(NCCSCc1c(F)cccc1Cl)Nc1ccccc1	-75*	3%	-28%	-6%	?	-1%
O=C(CCc1nnc2n(Cc3ccccc3Cl)c(=O)c3ccccc3n12)Nc1ccc(F)c(F)c1	·	·	23µM*	·	21µM*	·
Cc1ccc(NNC(=S)Nc2ccc(C(C)C)cc2)c(C)c1	-109*	-5%	?	-2%	16µM*	-14%
O=C(O)c1cc(S(=O)(=O)Nc2ccc(N3CCCCC3)cc2)ccc1Cl	3	14%	2%	-1%	-3%	7%
CCn1c(SCC(=O)c2[nH]c(C)c(C(C)=O)c2C)nnc1-c1ccccc1	4	-1%	23µM*	-5%	26µM*	16µM*
CC1CN(C)C(C)c2c1oc1ccc(N)cc21 (centres undefined)	0	-14%	?	5%	10µM*	-8%
O=C(Nc1ccc(Oc2ccccc2)cc1)c1csc([C@@H]2O[C@H](CO)[C@@H](O)[C@H]2O)n1	71	?	16µM*	·	21µM*	7.3µM*
c1ccc2c(c1)CCc1ccccc1C2=C1CCNCC1	-66*	-25%	15µM*	0%	13µM*	-18%
CC1CCCN(C(=O)c2ccc(S(=O)(=O)N3CCC(c4nc5ccccc5s4)CC3)cc2)C1 (centres undefined)	-70*	?	12µM*	-3%	6.5µM*	-6%[9.24 µM]
CC(C)OC(=O)CC(=O)c1sc2nc3c(cc2c1N)CN(C)CC3	11	15%	?	8%	?	9%
O=C(NCCN1C(=O)S/C(=C\c2cccnc2)C1=O)c1cc(S(=O)(=O)N2CCOCC2)ccc1F	0	0%	?	-7%	18µM*	-4%
CCC(=O)N(Cc1cc2cc(OC)ccc2[nH]c1=O)c1cc(C)ccc1C	0	1%	?	-2%	-29%	-23%
Cc1cc(C)c(/C=N/NC(=O)c2nnn(-c3nonc3N)c2CN2CCC(C)CC2)c(C)c1	-14	?	?	-1%	21µM*	?
CCc1ccc2c(c1)c(=O)c(C(=O)c1ccc(C)cc1)cn2CC(=O)Nc1ccc2c(c1)OCCO2	·	·	-1%	·	1%	·
c1cc2c3c(cccc3c1)C(N1CCOCC1)=N2	·	4%	26%	0%	-25%	17%
COc1ccccc1N1CCN(S(=O)(=O)CCNC(=O)CCc2ccccc2)CC1	22	-3%	?	·	16µM*	3%
CC(C)N(C)c1ncnc2c1ncn2[C@H]1CN(Cc2cccs2)C[C@@H](CO)O1	10	-1%	?	·	?	15%
COc1ccc2c(CNCc3cccs3)c(C(=O)O)n(Cc3cccc(F)c3)c2c1	·	·	-8%	·	?	·
O=c1[nH]c(CN2CCN(c3ccccc3O)CC2)nc2scc(-c3ccccc3Cl)c12	-52*	-28%	?	3%	?	?
COc1ccc(C(C)=O)cc1CSc1nc2ccccc2c(=O)n1-c1ccccc1C	-3	-16%	18µM*	6%	21µM*	-15%
CN(C)S(=O)(=O)n1cc(/C=C(\NC(=O)c2ccccc2)C(=O)NCCCn2ccnc2)c2ccccc21	-11	-6%	-21%	-21%	-27%	-3%
SMILES	IL1B secr inh	HT1080-NT tox	TDP1 cell CPT	uPA surface inh	DT40 TDP1 no CPT	HT1080 IDH1KD tx
Cc1ccc(CNC(=O)C2CCC(=O)N(CCCN3CCOCC3)C2)cc1 (centres undefined)	6	-5%	-12%	1%	2%	0%
CCc1ccc(NC(=O)C2CCN(c3nnc(-n4c(C)ccc4C)s3)CC2)cc1	·	·	16µM*	·	23µM*	·
O=c1ncn(-c2ccccc2C(F)(F)F)c2ncccc12	4	17%	0%	-4%	-1%	11%
COc1ccc(C(=O)C(=O)c2ccc(OCCO)cc2)cc1	23	0%	-18%	-14%	-16%	1%
Cc1cccc(NC(=O)CSCC(=O)NCc2ccco2)c1	13	5%	-7%	-3%	15%	0%
CCc1nc(N2CCN(C(C)=O)CC2)c2c3c(sc2n1)CC(C(C)(C)C)CC3 (centres undefined)	4	-2%	?	0%	12µM*	0%
COc1ccc2c(CNCCc3ccccc3)c(C(=O)O)n(Cc3cccc(F)c3)c2c1	·	·	?	·	18µM*	·
COc1ccccc1/C=C/C(=O)OCC(=O)N1CCc2ccccc21	-3	1%[9.24 µM]	7%	17%	3%	8%
O=C(NCCS(=O)(=O)NC1CCCC1)c1ccccc1	-5	10%	5%	4%	-4%	11%
NC(=O)Cn1c(=O)n(-c2ccccc2)c(=O)c2oc3ccccc3c21	-50*	?	-9%	-3%	-13%	9%
OC(CNc1nc(-c2cccnc2)nc2ccccc12)c1ccccc1 (centres undefined)	-66*	?	15µM*	4%	23µM*	?
COc1ccc(CNC(=O)C2(c3cccs3)CCOCC2)cc1	·	·	-3%	·	-28%	·
COc1ccc(-c2nc(NC(=O)c3ccc(OCC(=O)N4CCOCC4)c(OC)c3)sc2C)cc1	-1	-6%	23µM*	-6%	18µM*	-14%
